# Results as given in PubChem BioAssay.
# Activity calls are given as the source filed them.
# What was measured:
# [1] = test system: Plasmodium falciparum Sir2 (PF13_0152, Sir2A); experiment: Plasmodium falciparum Sir2A binding compounds – biochemical, small-molecule microarray, 635 nm fluorescence, primary screen (AID 1098); conditions: fluorescence 635 nm, higher = more signal;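 further: score merges spot fluorescence intensity with its signal-to-noise ratio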
# [2] = probe aDKK1 binding to arrayed compounds – biochemical, biotinylated probe, 635/667 nm fluorescence, primary screen (AID 1099); conditions: small-molecule microarray, higher = more signal;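 further: score merges 667nm spot fluorescence with signal to noise across triplicate slides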
# [3] = probe aCHRDL2 binding to arrayed compounds – biochemical, biotinylated probe, 635/667 nm fluorescence, primary screen (AID 1100); conditions: small-molecule microarray, higher = more signal
# [4] = change in splice reporter luminescence, either direction, cell-based, HEK293, spliceosome inhibition project, primary screen (AID 1101); conditions: HEK293 splicing luciferase reporter, 24 h, higher = more signal, called active from +8 up or from −8 down;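 further: HEK293 cells carrying a splicing-competent luciferase reporter gene; test concentration not given here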
# [5] = molecular target: Fibroblast growth factor 10 (Homo sapiens) (UniProt O15520); experiment: compounds binding fibroblast growth factor 10 – biochemical, small-molecule microarray, 635 nm fluorescence, primary screen (AID 1102); conditions: FGF10 binding, fluorescence 635 nm, higher = more signal
# Chain of Fibroblast growth factor 10 (Homo sapiens) (O15520 whole entry, looked up): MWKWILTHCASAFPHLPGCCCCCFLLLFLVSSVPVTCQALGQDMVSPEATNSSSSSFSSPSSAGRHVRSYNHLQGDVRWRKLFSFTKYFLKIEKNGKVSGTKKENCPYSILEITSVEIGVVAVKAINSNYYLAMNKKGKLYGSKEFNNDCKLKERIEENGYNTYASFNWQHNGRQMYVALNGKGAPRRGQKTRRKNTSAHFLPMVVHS
# [6] = test system: glycogen synthase kinase-3 (GSK3A per assay name; protocol says GSK3B); experiment: compounds binding glycogen synthase kinase-3 – biochemical, small-molecule microarray, 635 nm fluorescence, GSK3A, primary screen (AID 1103); conditions: fluorescence 635 nm, higher = more signal; further: the record names both GSK3A and GSK3B
# [7] = molecular target: Epidermal growth factor receptor (Homo sapiens) (UniProt P00533); experiment: compounds binding epidermal growth factor receptor – biochemical, small-molecule microarray, 635 nm fluorescence, primary screen (AID 1104); conditions: EGFR binding, higher = more signal;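 further: score merges 667 nm emission intensity with spot signal to noise over triplicate slides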
# Chain of Epidermal growth factor receptor (Homo sapiens) (P00533 whole entry, looked up): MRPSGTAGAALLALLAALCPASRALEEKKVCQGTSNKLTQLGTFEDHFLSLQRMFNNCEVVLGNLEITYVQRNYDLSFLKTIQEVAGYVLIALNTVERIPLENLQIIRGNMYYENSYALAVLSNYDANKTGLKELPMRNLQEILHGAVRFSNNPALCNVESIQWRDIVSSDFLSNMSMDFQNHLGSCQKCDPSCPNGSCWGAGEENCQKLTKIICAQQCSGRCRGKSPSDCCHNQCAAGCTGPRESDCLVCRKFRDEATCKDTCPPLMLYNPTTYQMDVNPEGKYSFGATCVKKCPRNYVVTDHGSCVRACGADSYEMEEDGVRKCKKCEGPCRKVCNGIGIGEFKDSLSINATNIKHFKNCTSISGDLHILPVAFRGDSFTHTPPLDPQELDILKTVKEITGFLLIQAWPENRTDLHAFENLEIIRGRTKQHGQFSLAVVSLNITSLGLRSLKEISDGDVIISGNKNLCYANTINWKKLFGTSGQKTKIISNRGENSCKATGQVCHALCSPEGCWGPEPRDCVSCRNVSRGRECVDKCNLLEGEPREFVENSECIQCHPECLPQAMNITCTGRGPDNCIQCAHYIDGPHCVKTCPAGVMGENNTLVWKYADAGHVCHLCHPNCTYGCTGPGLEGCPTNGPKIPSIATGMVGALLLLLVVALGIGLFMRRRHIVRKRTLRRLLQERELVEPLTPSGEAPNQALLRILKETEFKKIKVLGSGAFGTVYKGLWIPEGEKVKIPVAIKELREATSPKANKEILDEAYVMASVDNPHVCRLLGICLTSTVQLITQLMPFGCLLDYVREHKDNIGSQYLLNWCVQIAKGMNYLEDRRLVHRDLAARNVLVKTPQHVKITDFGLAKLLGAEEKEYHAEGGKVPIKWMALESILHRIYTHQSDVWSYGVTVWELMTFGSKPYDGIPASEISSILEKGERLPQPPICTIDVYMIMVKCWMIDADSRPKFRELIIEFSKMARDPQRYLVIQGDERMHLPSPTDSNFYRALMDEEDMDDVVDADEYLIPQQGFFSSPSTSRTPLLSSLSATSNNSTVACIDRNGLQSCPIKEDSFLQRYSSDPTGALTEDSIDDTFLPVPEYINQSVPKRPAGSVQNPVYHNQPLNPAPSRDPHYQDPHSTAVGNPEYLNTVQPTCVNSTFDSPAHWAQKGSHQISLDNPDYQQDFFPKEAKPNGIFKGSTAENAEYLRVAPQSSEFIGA
# [8] = molecular target: Follistatin-related protein 3 (Homo sapiens) (UniProt O95633); experiment: compounds binding follistatin-related protein 3 – biochemical, small-molecule microarray, 635 nm fluorescence, primary screen (AID 1105); conditions: FSTL3 binding, higher = more signal;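 further: score merges emission near 667 nm and signal to noise per printed spot across three slides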
# Chain of Follistatin-related protein 3 (Homo sapiens) (O95633 whole entry, looked up): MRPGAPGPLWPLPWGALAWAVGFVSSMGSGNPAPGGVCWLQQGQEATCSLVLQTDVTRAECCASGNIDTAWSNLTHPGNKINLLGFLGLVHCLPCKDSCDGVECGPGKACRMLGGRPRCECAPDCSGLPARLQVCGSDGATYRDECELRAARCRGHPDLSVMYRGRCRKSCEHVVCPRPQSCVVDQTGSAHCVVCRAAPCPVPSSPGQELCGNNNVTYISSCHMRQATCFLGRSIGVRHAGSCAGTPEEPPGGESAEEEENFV
# [9] = molecular target: Dickkopf-related protein 1 (Homo sapiens) (UniProt O94907); experiment: small molecules binding DKK1 protein – biochemical, small-molecule microarray, 635 nm fluorescence scan, primary screen (AID 1106); conditions: higher = more signal;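 further: score merges emission near 667 nm with signal to noise over three replicate slides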
# Chain of Dickkopf-related protein 1 (Homo sapiens) (O94907 whole entry, looked up): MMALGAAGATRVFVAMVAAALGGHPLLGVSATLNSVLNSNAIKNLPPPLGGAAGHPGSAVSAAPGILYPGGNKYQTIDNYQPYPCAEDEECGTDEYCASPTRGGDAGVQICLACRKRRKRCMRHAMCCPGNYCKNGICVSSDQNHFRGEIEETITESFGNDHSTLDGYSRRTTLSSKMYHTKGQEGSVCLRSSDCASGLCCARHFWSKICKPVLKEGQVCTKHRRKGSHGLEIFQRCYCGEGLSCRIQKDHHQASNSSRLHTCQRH
# [10] = test system: Inhibin beta A chain (activin A); experiment: small molecules binding activin A – biochemical, small-molecule microarray, 635 nm fluorescence scan, primary screen (AID 1107); conditions: INHBA, higher = more signal;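 further: mouse activin A protein probed at 4.33 µg/mL on printed slides; score merges bound-protein fluorescence near 667 nm with spot signal-to-noise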
# [11] = test system: Human papillomavirus type 1a protein E7 (residues 44-93); experiment: small molecules binding HPV E7 44-93 – biochemical, small-molecule microarray, residues 44-93, 635 nm fluorescence, primary screen (AID 1108); conditions: fluorescence 635 nm, higher = more signal;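 further: E7 fragment applied at 1 µg/mL in TBST for 1 h at 4 C; score combines spot fluorescence with its signal to noise ratio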
# [12] = hepatitis C replication reporter changes, two-sided – Huh7 cells, luciferase reporter, HCV replication inhibitor project, primary screen (AID 1109); conditions: Huh7 HCV replicon luciferase reporter, 48 h; higher = more signal;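 further: huh7 hepatoma cells harbouring a luciferase neomycin HCV replicon reporter; luciferase luminescence as measure of HCV replicon replication; test concentration not given here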
# [13] = molecular target: Left-right determination factor 2 (Homo sapiens) (UniProt O00292); experiment: small molecules binding LEFTY2 protein – biochemical, small-molecule microarray, 635 nm fluorescence scan, primary screen (AID 1110); conditions: higher = more signal
# Chain of Left-right determination factor 2 (Homo sapiens) (O00292 whole entry, looked up): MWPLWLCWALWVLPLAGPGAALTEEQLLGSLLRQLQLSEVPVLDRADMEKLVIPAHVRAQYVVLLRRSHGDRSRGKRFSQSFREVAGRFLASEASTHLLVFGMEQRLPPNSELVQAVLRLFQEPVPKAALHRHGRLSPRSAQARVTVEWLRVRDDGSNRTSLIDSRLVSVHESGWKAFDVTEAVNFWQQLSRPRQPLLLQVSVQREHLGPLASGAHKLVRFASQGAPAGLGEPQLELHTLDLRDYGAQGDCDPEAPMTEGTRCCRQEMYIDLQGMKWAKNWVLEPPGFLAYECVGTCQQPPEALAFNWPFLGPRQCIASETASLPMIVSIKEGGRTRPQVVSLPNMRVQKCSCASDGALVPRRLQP
# [14] = molecular target: Calmodulin-1 (Homo sapiens) (UniProt P0DP23); experiment: small molecules binding calmodulin-1 with EGTA – biochemical, small-molecule microarray, Cy5-labelled CALM1, profiling panel (AID 1111); conditions: Cy5-CALM1 binding fluorescence, higher = more signal;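 further: labelled calmodulin applied in Tris saline Tween buffer holding calcium plus EGTA and DTT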
# [15] = molecular target: Calmodulin-1 (Homo sapiens) (UniProt P0DP23); experiment: small molecules binding Ca-loaded calmodulin-1 – biochemical, small-molecule microarray, Cy5-labelled CALM1, plus calcium, artefact control for SMM control-protein annotation, profiling panel (AID 1112); conditions: Cy5-CALM1 binding fluorescence, higher = more signal;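 further: score merges spot fluorescence with signal to noise from triplicate slides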
# [16] = probe aWnt5a binding to arrayed compounds – biochemical, biotinylated probe, 635/667 nm fluorescence, primary screen (AID 1113); conditions: small-molecule microarray, higher = more signal;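 further: score merges 667 nm fluorescence intensity with signal-to-noise per printed feature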
# [17] = probe aShh binding to arrayed compounds – biochemical, biotinylated probe, 635/667 nm fluorescence, primary screen (AID 1114); conditions: small-molecule microarray, higher = more signal;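 further: probe is biotin-labelled aShh protein from a stem cell growth factor screen; measures binding of labelled protein to compounds printed on the slide; score merges feature fluorescence at 667 nm with signal-to-noise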
# [18] = probe aNog binding to arrayed compounds – biochemical, biotinylated probe, 635/667 nm fluorescence, primary screen (AID 1115); conditions: small-molecule microarray, higher = more signal;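 further: probe is biotinylated aNog protein used at 0.15 µg/mL for 1 h at 4 C; z-score combines 667 nm fluorescence of each spot with its signal to noise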
# [19] = molecular target: Torsin-1A-interacting protein 1 (Homo sapiens) (UniProt Q5JTV8); experiment: compound microarray binding of lysate hLAP1 – cell lysate, small-molecule microarray, COS7 lysate, 635/667 nm fluorescence, primary screen (AID 1116); conditions: 635 nm fluorescence, higher = more signal
# Chain of Torsin-1A-interacting protein 1 (Homo sapiens) (Q5JTV8 whole entry, looked up): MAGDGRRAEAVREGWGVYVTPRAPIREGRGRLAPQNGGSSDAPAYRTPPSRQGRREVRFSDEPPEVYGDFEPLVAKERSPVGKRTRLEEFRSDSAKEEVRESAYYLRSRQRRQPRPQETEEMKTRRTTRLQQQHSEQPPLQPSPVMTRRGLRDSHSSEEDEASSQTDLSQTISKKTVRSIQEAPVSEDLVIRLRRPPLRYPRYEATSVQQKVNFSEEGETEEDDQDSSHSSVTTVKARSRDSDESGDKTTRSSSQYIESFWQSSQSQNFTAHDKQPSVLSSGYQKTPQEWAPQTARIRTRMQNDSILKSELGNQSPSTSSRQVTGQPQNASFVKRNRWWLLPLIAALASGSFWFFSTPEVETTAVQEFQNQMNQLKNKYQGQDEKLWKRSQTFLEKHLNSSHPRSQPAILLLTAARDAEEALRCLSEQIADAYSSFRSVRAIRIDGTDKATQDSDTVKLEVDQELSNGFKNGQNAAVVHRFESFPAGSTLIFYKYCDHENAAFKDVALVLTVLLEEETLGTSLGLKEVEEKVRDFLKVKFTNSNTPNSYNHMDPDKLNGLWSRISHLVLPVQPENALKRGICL
# [20] = molecular target: Alpha-bungarotoxin (Bungarus multicinctus) (UniProt P60615); experiment: compounds binding labelled alpha-BTX control protein – biochemical, small-molecule microarray, Alexa647 label, 635/667 nm fluorescence, artefact control for SMM control protein annotation, profiling panel (AID 1117); conditions: alpha-BTX-A647 binding fluorescence, higher = more signal
# Chain of Alpha-bungarotoxin (Bungarus multicinctus) (P60615 whole entry, looked up): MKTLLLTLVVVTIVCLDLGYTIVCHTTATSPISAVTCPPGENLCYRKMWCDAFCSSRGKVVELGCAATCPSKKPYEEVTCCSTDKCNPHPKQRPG
Structure (SMILES),composite z-score [1],composite z-score [2],composite z-score [3],z-score [4],composite z-score [5],composite z-score [6],composite z-score [7],composite z-score [8],composite z-score [9],composite z-score [10],composite z-score [11],z-score [12],composite z-score [13],composite z-score [14],composite z-score [15],composite z-score [16],composite z-score [17],composite z-score [18],composite z-score [19],composite z-score [20]
CO[C@H]1O[C@H](CO)[C@@H](OC(=O)Nc2ccccc2)[C@H](OC(=O)Nc2ccccc2-c2ccccc2)[C@@H]1OC(=O)Nc1ccccc1-c1ccccc1,1.36,0.318,0.464,-1.05 (inactive),1.19,1.32,0.561,1.16,0.621,0.522,0.781,-3.09,0.986,1.95,0.357,0.131,1.85,1.59,1.1,2.77
COc1ccc(C#Cc2ccc3c(c2)[C@]2(C(=O)N3)[C@H](c3ccc(O)cc3)N3[C@H](c4ccccc4)[C@H](c4ccccc4)OC(=O)[C@H]3[C@@H]2C(N)=O)cc1,0.348,-0.0576,0.698,6.64 (inactive),-0.425,-0.381,-1.06,-1.08,-0.67,0.227,0.53,-1.68,-1.07,0.0315,1.03,-0.136,0.0735,0.482,-0.203,0.997
C=CCN1C(=O)[C@@]2(O[C@@H](CCn3cc(CCO)nn3)[C@H]([Si](C)(C)c3ccc(OC)cc3)[C@H]2C)c2cc(N3C(=O)c4cccc5cccc3c45)ccc21,0.579,0.13,-0.224,-3.34 (inactive),0.466,0.308,0.234,0.688,0.315,0.58,0.51,-5.22,-0.165,1.37,0.258,0.0733,-0.138,0.473,0.482,1.6
CC(C)C(=C=CC[C@H](O)c1ccc(OCCO)cc1)C[C@H](O)COCc1ccccc1,1.12,-0.0067,-0.226,-0.642 (inactive),0.498,0.653,-0.445,0.421,0.141,1.42,0.162,-1.87,-0.022,0.59,-0.627,-0.0403,0.0469,0.217,0.833,1.07
COc1ccc([Si](C)(C)[C@@H]2[C@@H](CC(=O)N3CCC[C@H]3CO)O[C@]3(C(=O)N(Cc4ccc(N5CCC5=O)cc4)c4ccccc43)[C@H]2C)cc1,1.22,0.123,0.0655,-0.473 (inactive),0.61,0.398,0.35,0.489,0.33,0.194,0.196,-1.96,0.499,0.593,0.343,-0.124,0.257,0.241,0.303,0.428
COC(=O)C1=CC(CCCO)=CC(C2CC2)N(Cc2cc3c(cc2Br)OCO3)C=C1C(=O)OC (stereo not given),1.57,1.03,1.14,-0.575 (inactive),0.0344,0.194,-0.482,0.0154,0.47,0.945,1.36,-0.164,-0.998,2.27,0.67,-0.0269,0.0141,0.842,3.07,1.97
C=CCC(OC(C)=O)[C@@H]1[C@@H](N(Cc2cc3ccccc3o2)C(=O)c2ccc(-c3ccccc3)cc2)c2cc(OCCCO)ccc2N1C(=O)c1ccc(-c2ccccc2)cc1 (stereo not given in full),-0.149,0.232,0.641,-1.04 (inactive),0.0657,-0.402,-0.154,0.0956,-0.0818,1.27,-0.292,-0.366,0.0559,0.0671,1.29,0.0628,-0.282,0.502,0.2,0.484
O=C(O)[C@H]1C[C@H]2C(=O)NCC(=O)N2[C@H]1c1cccc(OCCO)c1,1.69,0.809,0.725,-0.387 (inactive),0.082,0.444,0.0343,0.778,0.552,1.5,0.22,3.1,-0.166,0.338,0.921,0.291,0.0118,0.906,1.51,1.81
C=C(/C(=C/C[C@H](OC(=O)c1ccncc1)c1cccc(OCCO)c1)c1cc(C(=O)OC)ccc1OC)C(C)C,0.903,0.235,0.569,-1.63 (inactive),0.493,-0.129,-0.763,-0.127,-0.227,0.639,0.0251,-1.86,-0.107,-0.193,-0.808,-0.169,-0.0035,0.0866,-0.142,0.288
C=CC[C@@]1(C(=O)NCc2ccccc2)N=C(c2ccc(OCCCO)cc2)O[C@@H]1c1ccccc1,1.54,0.787,1.31,-1.19 (inactive),-0.28,0.659,-1.08,-0.571,-0.918,0.997,0.483,-3.03,-0.762,1.68,0.369,-0.101,0.123,0.49,1.68,1.1
O=C1O[C@H](c2ccccc2)[C@H](c2ccccc2)N2[C@H]1[C@@H](C(=O)Nc1nc3ccccc3s1)[C@]1(C(=O)Nc3ccc(C#CCCO)cc31)[C@H]2c1ccccc1OCCO,1.35,0.676,0.784,-0.0121 (inactive),0.545,1.31,0.289,0.892,0.328,0.793,0.793,-1.79,0.537,1.74,0.439,0.0849,0.355,1.3,1.26,1.97
